The panel holds about 83,000 compounds, 20% with a hit somewhere; the sample as a whole holds those more often.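 Plates (96-well) were seeded with cells, treated with compound at one concentration, and incubated for 48 hours before percent growth was determined.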 Values without a mark were called inactive. The source made the active and inactive calls. Rule for the calls: active = growth percent below 10; inactive = the rest.

This test relates to OVCAR-4 ovarian. Nature of the test: NCI-60 one-dose screen, 48 h (100 = growth as untreated, 0 = no growth, -100 = all killed). To be noted: 10 µM.
Turning to `O=[N+]([O-])c1cc([N+](=O)[O-])c(NN=C(c2ccc(O)cc2)c2ccc(O)cc2)cc1Cl`, the growth is -47.7% (active).

For `Cc1cc(SC#N)ncn1`, the growth is 103%.

Consider `O=C(N/N=C/c1c(Cl)cccc1Cl)c1cccc(Nc2ccnc(C(F)(F)F)c2)c1`, for which the growth is 69.3%.

On to `O=[N+]([O-])c1cc([N+](=O)[O-])c(C(F)(F)F)cc1NN=C(c1ccc(O)cc1)c1ccc(O)cc1`, for which the growth is 81.3%.

`N/C(=N\c1nc2ccccc2[nH]1)NC(=O)Cc1cccc2ccccc12`: the growth is 70.6%.

Turning to `CCN(CC)CCCC(C)Nc1ccnc2cc(Cl)c(SCc3ccccc3)cc12` (stereo not drawn), the growth is 7.81% (active).

`O=C(Oc1ccc(Cl)cc1[N+](=O)[O-])Oc1ccc(Cl)cc1[N+](=O)[O-]`: the growth is 119%.

As for `C[C@@H](NC(=O)[C@@H](CC(=O)N1CCC(N2CCCCC2)CC1)N1C(=O)[C@@H](N2C(=O)OC[C@@H]2c2ccccc2)[C@H]1/C=C/c1cccc(Cl)c1)c1ccccc1`, the growth was 78.6%.

`COc1ccc2c3ccnc(C(F)(F)F)c3n(CCCCN)c2c1`: the growth is 74.6%.

Turning to `CCOC(=O)c1c[nH]c2cc(OCC3CC3)c(OCC3CC3)cc2c1=O`, the growth was 118%.

In the case of `COc1ccc(-c2nc3ccccn3c2/C=C/C(=O)c2cc(OC)c(OC)c(OC)c2)cc1OC`, the growth was 17.8%.

Take `NC(=S)Cc1ccccc1`: the growth was 97%.

Take `CC(C)C1=NOC(=O)C1=Cc1cn(-c2ccccc2)nc1-c1cccc([N+](=O)[O-])c1`: the growth is 103%.

For `O=c1c2c3c(sc2n2cnnc2n1Cc1ccccc1)CCCC3`, the growth is 106%.

Turning to `COc1cc(C)cc2oc3oc(=O)c(C(=O)c4cc5cc(Br)ccc5o4)cc3c(=O)c12`, the growth was 110%.

With `COc1ccc(OC)c([N+](=O)[O-])c1C(=O)CNC(C)=O`, the growth was 103%.

For the molecule `COc1cc(C(=O)/C=C/c2c(-c3ccc(F)cc3)nc3sccn23)cc(OC)c1OC`, the growth is 25.7%.

As for `CC(C)c1ccc(C(=O)Nc2nc3ccc(O)cc3s2)cc1`, the growth is 33.9%.

On to `C=C(C)C1CCC2(C(=O)O)CCC3(C)C(CCC4C5(C)CCC(OC(=O)NCc6ccccc6)C(C)(C)C5CCC43C)C12` (stereo not drawn), for which the growth was 30.7%.

Regarding `CCOC(=O)c1ccc2nc(-c3c(C)nn(-c4ccccc4)c3N3CCOCC3)[nH]c2c1`, the growth is 87.1%.

Turning to `Nc1nc(SCc2cccc([N+](=O)[O-])c2)c2[nH]cnc2n1`, the growth is 99.3%.

`COc1ccc2nc3c(cc2c1)C(=O)CC(c1ccccc1)C3` (stereo not drawn): the growth is 92.7%.

As to `CCCC[C@@H](C=O)NC(=O)[C@H](CC(C)C)NC(=O)[C@H](CC(C)C)NC(=O)OCc1ccccc1`, the growth is 10.8%.

As for `O=C(N/N=C/c1ccc([N+](=O)[O-])cc1)c1ccc(Br)o1`, the growth is 99.8%.

With `NC1=NC(=O)NC1(c1ccccc1)c1ccccc1`, the growth is 105%.

For `CSc1nc2sc3cc(Cl)c(Cl)cc3n2c(=N)c1C#N`, the growth is 97.5%.

Turning to `Cn1c(=O)c(C#N)c(-c2ccco2)n2c(S(=O)(=O)Cc3ccccc3)nnc12`, the growth was 81.9%.

Take `Nc1ccc2c(c1)Cc1cc(NC(=O)C(F)(F)F)ccc1-2`: the growth is 109%.

Turning to `NC(=O)c1c(NC(=O)COC(=O)Cc2ccccc2F)sc2c1CCC2`, the growth is 114%.

As to `Cc1cccc([N+](=O)[O-])c1I`, the growth was 110%.

As to `COc1ccc2nc3ccccc3c(NCCNCCO)c2c1`, the growth is -10.4% (active).

In the case of `Cc1cc(NN=C(c2ccc(O)cc2)c2ccc(O)cc2)c([N+](=O)[O-])cc1[N+](=O)[O-]`, the growth is 52.6%.

Regarding `N#Cc1c(Cl)nc(SCC2CO2)nc1-c1ccccc1` (stereo not drawn), the growth was 103%.

For `CCCCCCCCCCCCCCNC(=O)Nc1ccc(Cl)c(Cl)c1`, the growth is 24.7%.

For `O=C1NC(=O)c2cc([N+](=O)[O-])cc3cccc1c23`, the growth is 95.7%.

`CCN(CC)CCSC(=O)C(O)(c1ccccc1)C1CCCC1` (stereo not drawn): the growth was 119%.

`CCC(Br)(CC)C(=O)c1ccc(OCC(=O)O)c(Cl)c1Cl`: the growth was 97.4%.

For the molecule `COc1ccc(C2CC(c3cc(OC)c(OC)c(OC)c3)=NN2C(C)=O)cc1OCC(=O)Nc1nc2ccc(C(F)(F)F)cc2s1` (stereo not drawn), the growth was 69.5%.

For the origin of these results see PubChem BioAssay (NCI).
